Most compounds without a hit are left out; they make up all but 4.5% or so of the library.
hgDAF-12 ag: activates the H. glycines DAF-12 receptor ligand-binding domain; 370,000 tested, 1.8% active; HEK293 GAL4-hgDAF12 UAS-luciferase reporter, agonist luminescence; normalized to butyrate control; activation, % at 6.8 µM; AID 687014;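 active means activation above a cutoff set at the mean of all screened compounds plus 3 SD, cut at about 10% in these data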;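 further: 0% = DMSO wells and 100% = sodium butyrate wells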
hcDAF12 agonist: activates DAF-12 receptor from parasite H. contortus; HEK293 hcDAF-12 lit1-tk-luc reporter, luminescence; 0% DMSO, 100% Δ7-dafachronic acid; activation, % at 6.8 µM; 370,000 tested, 1.4% active; AID 652067;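 active means activation above the mean of all tested compounds plus 3 SD, cut at about 5.5% in these data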;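 further: 100% = response to 3 µM Δ7-dafachronic acid high control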
DAX1 inh-1: blocks DAX1 repression of SF-1 activated StAR promoter. HEK293T StAR-luciferase reporter, SF-1/DAX-1 repression relief. inhibition, % at 6.8 µM. 370,000 tested, 1.1% active. AID 652010;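 active means inhibition above the mean over all tested compounds plus 3 SD, cut at about 3.6% in these data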;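 further: 0% = DAX-1 cells with DMSO and 100% = cells lacking DAX-1 with DMSO; higher inhibition means more luminescence from relief of DAX-1 repression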
ssDAF-12 act: activates DAF-12 receptor from parasite S. stercoralis; HEK293 ssDAF-12/GRIP1 lit1-tk-luc reporter, luminescence; % of 3 µM dafachronic acid response; activation, % at 6.8 µM; 370,000 tested, 1% active; AID 652126;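 active means activation above the mean over all tested compounds plus 3 SD, cut at about 0.9% in these data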;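 further: 0% = DMSO-only wells and 100% = 3 µM delta7-dafachronic acid wells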
DAX1 inh-2: inhibits human nuclear receptor DAX1; P51843; HEK293 Gal4-DAX1 luciferase reporter, luminescence; inhibition, % at 6.75 µM; 340,000 tested, 0.99% active; AID 504766;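 active means inhibition above the mean over all tested compounds plus 3 SD, cut at about 4.2% in these data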;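 further: 0% = DAX1-transfected cells with DMSO and 100% = empty-vector control cells with DMSO; inhibition shows as a rise in luminescence from relieved DAX1 repression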
Target sequence (P51843 207-470 limits assumed): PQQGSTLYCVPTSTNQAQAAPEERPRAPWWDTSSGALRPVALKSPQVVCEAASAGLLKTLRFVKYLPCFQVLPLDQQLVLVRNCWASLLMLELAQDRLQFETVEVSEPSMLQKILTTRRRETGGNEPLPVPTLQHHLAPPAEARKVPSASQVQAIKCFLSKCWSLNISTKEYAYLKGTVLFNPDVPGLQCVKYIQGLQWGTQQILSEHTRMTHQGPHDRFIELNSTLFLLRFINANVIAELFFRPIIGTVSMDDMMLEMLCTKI
GAA850 FXN act: frataxin GAA850 promoter activation; activation, % at 6 µM; HEK293 lucGAA850 FXN promoter luciferase reporter, 24 h; percent of 10 µM SAHA response; 360,000 tested, 0.56% active; AID 540364;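 active means activation above the average of all compounds screened plus 3 SD, cutoff fixed separately per campaign, cut at about 7.5% in these data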;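 further: 0% = DMSO wells and 100% = 10 µM SAHA wells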
* hit, by the source's call; x = not tested or not shown.

SMILES	hgDAF-12 ag	hcDAF12 agonist	DAX1 inh-1	ssDAF-12 act	DAX1 inh-2	GAA850 FXN act
CCCCNC(=O)c1ccc2nc(CC)c(N(CC)CCN(C)C)n2c1	2	0	1	0.9*	x	0
O=S(=O)(c1ccc(F)cc1)N1CCN(c2ccccn2)CC1	1	3	0	1.6*	0	0
O=C(NNC(=O)c1cc(Cl)nc2ccccc12)c1ccccc1F	-1	2	1	1.1*	-2	1
O=C(NNC(=O)C12CC3CC(CC(C3)C1)C2)c1cnccn1	3	-2	1	-1	3	0
Cc1cccc(NC(=O)COc2ccc3c(c2)CCC3)n1	6	2	3.8*	-1	1	3
O=C(Nc1cccc(Cl)c1)N1CCc2ccccc2C1	10	1	1	0	2	6
O=C(C[n+]1ccc2ccccc2c1)c1ccccc1	9	4	1	1	4.8*	0
COc1ccccc1NC(=O)O[C@@H]1CC[C@@]23CCCN2C(=O)CCC[C@H]3C1	0	-1	x	-1	x	x
COc1cccc(-c2cc(C(=O)NCC3CCCO3)on2)c1 (stereo not drawn)	11*	4	1	0	1	3
CC1CC1C(=O)Nc1nc(-c2cccs2)c(-c2cccs2)s1 (stereo not drawn)	2	5	0	2.0*	1	3
Cn1c(=O)c2c(ncn2CC(=O)N2CCN(S(=O)(=O)c3ccc(Cl)cc3)CC2)n(C)c1=O	0	-1	1	-1	0	1
CCOC(=O)C1CCN(C(=O)C(Cc2ccc3c(c2)OCO3)NC(C)=O)CC1 (stereo not drawn)	2	-2	-1	-1	x	x
COC(=O)c1c(C)c[nH]c1C	2	-1	1	-1	5.3*	0
Cc1nc2c(Cl)cccc2c2c1CC(CBr)O2 (stereo not drawn)	-1	-2	0	-2	-1	1
Cc1onc(-c2ccccc2)c1C(=O)NNC(=O)c1ccccc1O	4	1	-2	-1	2	1
COc1ccc(C(=O)Nc2ccc3[nH]ncc3c2)cc1	13*	3	2	1	-4	3
CCC[C@H]1[C@@H](OC(=O)NC2CCCCC2)CC[C@@]23CCCN2C(=O)CCC[C@@H]13	-3	0	x	-2	x	x
C/C(N)=C(/C#N)C(=O)CSc1nnnn1-c1ccccc1	4	2	1	0	0	1
O=C(CNc1cccc(S(=O)(=O)N2CCCC2)c1)Nc1ccc(F)cc1F	-2	-1	-1	-1	0	1
COc1ccc(Nc2nnc(SCC(=O)NC3CCS(=O)(=O)C3)s2)cc1 (stereo not drawn)	2	2	3.6*	0	1	0
COc1ccc2c(c(-c3ccccc3)cn2C)c1-c1ccccc1	1	1	0	-1	x	x
COc1ccc(Nc2nccc(-c3ccc(C#N)cc3)n2)cc1	1	-4	-1	-2	0	1
CCOC(=O)c1c(C)[nH]c(C(=O)COC(=O)CCSc2ccccc2)c1C	9	6.3*	0	0	1	7
Cc1ccc(C(=O)O)cc1NC(=O)C1CCCN1S(=O)(=O)c1cccc2nsnc12 (stereo not drawn)	0	0	0	1.6*	0	0
CS(=O)(=O)c1ccc(C(=O)OCc2nnc(-c3ccc(Cl)cc3)o2)cc1[N+](=O)[O-]	x	x	x	x	0	14*
SMILES	hgDAF-12 ag	hcDAF12 agonist	DAX1 inh-1	ssDAF-12 act	DAX1 inh-2	GAA850 FXN act
O=C(Nc1ccc2c(c1)CCC2)c1ccc(Br)o1	13*	5.8*	2	0	3	4
COc1ccc(CC(=O)Nc2ccc(-c3cn4ccccc4n3)cc2)cc1OC	1	-3	0	-1	-2	-4
O=C(O)CCC(=O)/C=C/c1ccccc1	1	-2	-1	-1	2	2
COc1ccccc1NC(=S)N1CCC(C(=O)c2ccc(F)cc2)CC1	0	0	0	-1	5.6*	0
C[C@@H]1CCCCO[C@@H](CN(C)C(=O)Nc2ccc(F)cc2)[C@@H](C)CN([C@H](C)CO)C(=O)c2cc(NC(=O)Nc3ccc4c(c3)OCO4)ccc2O1	2	1	1	-1	x	x
CCOC(=O)c1c(C)nc2sc3c(=O)n(-c4ccc(C(C)=O)cc4)nnc3c2c1-c1ccc(OC)cc1	1	7.0*	-1	-2	0	-1
COc1ccc(-c2csc(NC(=O)c3ccoc3C)n2)cc1	11*	1	2	-2	2	5
OCCNc1nc(Nc2cccc(O)c2)nc2ccccc12	5	-3	-1	-1	-1	2
O=C(CSc1ccccc1F)Nc1ccc2c(c1)OCO2	11*	2	2	-1	1	2
Cc1onc(-c2ccccc2)c1C(=O)NNC(=O)c1ccccc1	0	3	0	1.1*	0	2
CC1CCN(C(=O)CSc2nnc(-c3ccco3)o2)CC1	-2	2	0	-1	-1	3
CN(CCO)c1cccc2c1S(=O)(=O)N[C@@H](Cc1ccccc1)CO2	-3	0	3	-1	x	x
O=C(OCc1cn(Cc2cccc(Cl)c2)nn1)N1CCCC1	1	-2	-1	-1	x	x
O=C(/C=C/c1ccccc1Cl)Nc1cccc(S(=O)(=O)NC2=NCCCCC2)c1	2	-3	0	-1	-1	1
COCCC(=O)N1CCC(Oc2ccc(C(=O)NCCSC)cc2)CC1	0	0	0	-1	6.9*	1
C=C(c1cn(C(C)=O)c2ccccc12)c1cn(C(C)=O)c2ccccc12	2	5.7*	1	0	2	0
CCOc1ccc(NC(=O)C(c2ccccn2)N(C(=O)CCl)c2ccc(OCC)cc2)cc1 (stereo not drawn)	x	x	x	x	3	5
COc1ccccc1N1CCN(C(=O)c2cc3cc(F)ccc3[nH]2)CC1	2	5.8*	0	0	-1	0
CCC(C)OC(=O)c1[nH]c2c(c1C)C(=O)CC(c1ccc(N(C)C)cc1)C2 (stereo not drawn)	11*	-3	0	-1	0	2
COc1ccc(N=Nc2nc3cc(Br)c(Br)cc3n2C)c(OC)c1	0	1	0	1.6*	-1	4
O=C(O)c1c(-c2ccccc2)oc2ccc(O)cc12	2	0	0	-1	1	1
CCc1ccc(OCC(=O)NC(=S)Nc2ccc(Br)c(C)n2)cc1	-1	4	0	-1	2	1
O=C(N=C1c2ccccc2CN1c1cccc(Cl)c1)c1cccnc1	11*	4	1	0	-1	4
CCOC(=O)c1[nH]c2ccccc2c1NC(=S)Nc1cccc(C)c1C	0	6.2*	1	0	2	4
COc1ccc(Cn2c(C3CC3)nc3ccc(NC(=O)C4CC4)cc3c2=O)cc1	11*	3	2	1	3	6
